# Assay results: PMC5540273 (PLoS ONE, 2017)
# Where two headings read alike, the source gives them in different places.
# Legend:
# CAMK1 = conditions: concentration: 1 μM,replicates: in singlicate; n = 1
# CAMK2A = conditions: concentration: 1 μM,replicates: in singlicate; n = 1
# CAMK2B = conditions: concentration: 1 μM,replicates: in singlicate; n = 1
# CAMK2D = conditions: concentration: 1 μM,replicates: in singlicate; n = 1
# CAMK2G = conditions: concentration: 1 μM,replicates: in singlicate; n = 1
# CAMK4 = conditions: concentration: 1 μM,replicates: in singlicate; n = 1
# CAMKK1 = conditions: concentration: 1 μM,replicates: in singlicate; n = 1
# CAMKK2 = conditions: concentration: 1 μM,replicates: in singlicate; n = 1
# CASK = conditions: concentration: 1 μM,replicates: in singlicate; n = 1
# CDC2L1 = system: T1, CDC2L1; conditions: concentration: 1 μM,replicates: in singlicate; n = 1
# T1 construct: gene CDK11B
# CDC2L2 = conditions: concentration: 1 μM,replicates: in singlicate; n = 1
# CDC2L5 = system: T2, CDC2L5; conditions: n = 1
# T2 construct: gene CDK13
# CDK11 = system: T3, CDK11; conditions: concentration: 1 μM,replicates: in singlicate; n = 1
# T3 construct: gene CDK19
# CDK2 = conditions: concentration: 1 μM,replicates: in singlicate; n = 1
# CDK3 = conditions: concentration: 1 μM,replicates: in singlicate; n = 1
# CDK4-cyclinD1 = conditions: n = 1
# CDK4-cyclinD3 = conditions: n = 1
# CDK4 = conditions: n = 1
# CDK5 = conditions: concentration: 1 μM,replicates: in singlicate; n = 1
# CDK7 = conditions: concentration: 1 μM,replicates: in singlicate; n = 1
# [1] = concentration: 1 μM,replicates: in singlicate
# 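Also: KINOMEscan kinase panel screen.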
smiles,measurement,setting,value
COc1cccc(OC)c1C(=O)Nc1cccc(-c2nn3ccccc3c2-c2ccnc(Nc3cccc(F)c3)n2)c1 [GSK361065],%Inh,CAMK1,19%
same,%Inh,CAMK2A,27%
same,%Inh,CAMK2B,6%
same,%Inh,CAMK2D,0%
same,%Inh,CAMK2G,0%
same,%Inh,CAMK4,0%
same,%Inh,CAMKK1,4%
same,%Inh,CAMKK2,0%
same,%Inh,CASK,15%
same,%Inh,CDC2L1,0%
same,%Inh,CDC2L2,0%
same,%Inh,CDC2L5; 1 µM,1%
same,%Inh,CDK11,0%
same,%Inh,CDK2,0%
same,%Inh,CDK3,0%
same,%Inh,CDK4-cyclinD1; 1 µM,0%
same,%Inh,CDK4-cyclinD3; 1 µM,7%
same,%Inh,CDK4; 1 µM,0%
same,%Inh,CDK5,21%
same,%Inh,CDK7,22%
CS(=O)c1ccc(-c2coc3ccc(-c4n[nH]c(=O)o4)cc23)cc1 (centres unmarked),%Inh,CAMK1,0%
same,%Inh,CAMK2A,5%
same,%Inh,CAMK2B,16%
same,%Inh,CAMK2D,6%
same,%Inh,CAMK2G,3%
same,%Inh,CAMK4,0%
same,%Inh,CAMKK1,7%
same,%Inh,CAMKK2,12%
same,%Inh,CASK,26%
same,%Inh,CDC2L1,0%
same,%Inh,CDC2L2,0%
same,%Inh,CDC2L5; [1],36%
same,%Inh,CDK11,96.9%
same,%Inh,CDK2,0%
same,%Inh,CDK3,4%
same,%Inh,CDK4-cyclinD1; [1],0%
same,%Inh,CDK4-cyclinD3; [1],0%
same,%Inh,CDK4; [1],10%
same,%Inh,CDK5,0%
same,%Inh,CDK7,38%
COc1cc2ncn(-c3cc(OCC4CCCCC4)c(C(N)=O)s3)c2cc1OC [GSK204559],%Inh,CAMK1,13%
same,%Inh,CAMK2A,0%
same,%Inh,CAMK2B,0%
same,%Inh,CAMK2D,5%
same,%Inh,CAMK2G,33%
same,%Inh,CAMK4,0%
same,%Inh,CAMKK1,12%
same,%Inh,CAMKK2,26%
same,%Inh,CASK,19%
same,%Inh,CDC2L1,0%
same,%Inh,CDC2L2,6%
same,%Inh,CDC2L5; [1],0%
same,%Inh,CDK11,12%
same,%Inh,CDK2,0%
same,%Inh,CDK3,21%
same,%Inh,CDK4-cyclinD1; [1],0%
same,%Inh,CDK4-cyclinD3; [1],0%
same,%Inh,CDK4; [1],8%
same,%Inh,CDK5,0%
same,%Inh,CDK7,86%
Cn1ccc2ncnc(Oc3ccc(NC(=O)Nc4ccnc(C(F)(F)F)c4)c(Cl)c3)c21,%Inh,CAMK1,0%
same,%Inh,CAMK2A,0%
same,%Inh,CAMK2B,0%
same,%Inh,CAMK2D,13%
same,%Inh,CAMK2G,25%
same,%Inh,CAMK4,0%
same,%Inh,CAMKK1,13%
same,%Inh,CAMKK2,7%
same,%Inh,CASK,0%
same,%Inh,CDC2L1,0%
same,%Inh,CDC2L2,0%
same,%Inh,CDC2L5; [1],20%
same,%Inh,CDK11,98%
same,%Inh,CDK2,0%
same,%Inh,CDK3,0%
same,%Inh,CDK4-cyclinD1; [1],0%
same,%Inh,CDK4-cyclinD3; [1],0%
same,%Inh,CDK4; [1],0%
same,%Inh,CDK5,0%
same,%Inh,CDK7,1%
O=C(Nc1n[nH]c2cc(-c3ccco3)ccc12)C1CC1 [SB-737447],%Inh,CAMK1,5%
same,%Inh,CAMK2A,39%
same,%Inh,CAMK2B,34%
same,%Inh,CAMK2D,3%
same,%Inh,CAMK2G,4%
same,%Inh,CAMK4,0%
same,%Inh,CAMKK1,4%
same,%Inh,CAMKK2,5%
same,%Inh,CASK,17%
same,%Inh,CDC2L1,0%
same,%Inh,CDC2L2,7%
same,%Inh,CDC2L5; [1],19%
same,%Inh,CDK11,0%
same,%Inh,CDK2,49%
same,%Inh,CDK3,7%
same,%Inh,CDK4-cyclinD1; [1],0%
same,%Inh,CDK4-cyclinD3; [1],6%
same,%Inh,CDK4; [1],5%
same,%Inh,CDK5,11%
same,%Inh,CDK7,38%
CC(C(=O)NC1CCN(c2ccnc(Nc3ccc(F)cc3)n2)C1)c1ccc(Cl)cc1 (centres unmarked) [GSK1379713],%Inh,CAMK1,8%
same,%Inh,CAMK2A,0%
same,%Inh,CAMK2B,0%
same,%Inh,CAMK2D,2%
same,%Inh,CAMK2G,26%
same,%Inh,CAMK4,0%
same,%Inh,CAMKK1,0%
same,%Inh,CAMKK2,5%
same,%Inh,CASK,0%
same,%Inh,CDC2L1,0%
same,%Inh,CDC2L2,0%
same,%Inh,CDC2L5; [1],0%
same,%Inh,CDK11,6%
same,%Inh,CDK2,0%
same,%Inh,CDK3,23%
same,%Inh,CDK4-cyclinD1; [1],0%
same,%Inh,CDK4-cyclinD3; [1],0%
same,%Inh,CDK4; [1],0%
same,%Inh,CDK5,0%
same,%Inh,CDK7,0%
CN1CCN(CCNc2nc3cc(Oc4ccc(NC(=O)Nc5cc(C(F)(F)F)ccc5F)cc4)ccc3[nH]2)CC1.Cl.Cl [GW768504],%Inh,CAMK1,15%
same,%Inh,CAMK2A,0%
same,%Inh,CAMK2B,0%
same,%Inh,CAMK2D,0%
same,%Inh,CAMK2G,0%
same,%Inh,CAMK4,20%
same,%Inh,CAMKK1,0%
same,%Inh,CAMKK2,0%
same,%Inh,CASK,16%
same,%Inh,CDC2L1,0%
same,%Inh,CDC2L2,7%
same,%Inh,CDC2L5; [1],0%
same,%Inh,CDK11,47%
same,%Inh,CDK2,0%
same,%Inh,CDK3,6%
same,%Inh,CDK4-cyclinD1; [1],0%
same,%Inh,CDK4-cyclinD3; [1],0%
same,%Inh,CDK4; [1],2%
same,%Inh,CDK5,0%
same,%Inh,CDK7,96.6%
C[C@@H]1CCN(C(=O)N2CCCC2)C[C@@H]1N(C)c1ncnc2[nH]ccc12,%Inh,CAMK1,5%
same,%Inh,CAMK2A,2%
same,%Inh,CAMK2B,0%
same,%Inh,CAMK2D,12%
same,%Inh,CAMK2G,14%
same,%Inh,CAMK4,19%
same,%Inh,CAMKK1,15%
same,%Inh,CAMKK2,8%
same,%Inh,CASK,0%
same,%Inh,CDC2L1,3%
same,%Inh,CDC2L2,0%
same,%Inh,CDC2L5; [1],6%
same,%Inh,CDK11,2%
same,%Inh,CDK2,0%
same,%Inh,CDK3,15%
same,%Inh,CDK4-cyclinD1; [1],21%
same,%Inh,CDK4-cyclinD3; [1],8%
same,%Inh,CDK4; [1],11%
same,%Inh,CDK5,18%
same,%Inh,CDK7,34%
Cn1ccc2ncnc(Oc3ccc(NC(=O)Nc4cccc(C(F)(F)F)c4)c(F)c3)c21,%Inh,CAMK1,0%
same,%Inh,CAMK2A,6%
same,%Inh,CAMK2B,8%
same,%Inh,CAMK2D,6%
same,%Inh,CAMK2G,10%
same,%Inh,CAMK4,15%
same,%Inh,CAMKK1,18%
same,%Inh,CAMKK2,19%
same,%Inh,CASK,0%
same,%Inh,CDC2L1,19%
same,%Inh,CDC2L2,0%
same,%Inh,CDC2L5; [1],33%
same,%Inh,CDK11,99.3%
same,%Inh,CDK2,7%
same,%Inh,CDK3,39%
same,%Inh,CDK4-cyclinD1; [1],16%
same,%Inh,CDK4-cyclinD3; [1],0%
same,%Inh,CDK4; [1],0%
same,%Inh,CDK5,10%
same,%Inh,CDK7,68%
CCn1c(-c2nonc2N)nc2cncc(CNC3CCNCC3)c21.Cl [SB-747651],%Inh,CAMK1,19%
same,%Inh,CAMK2A,0%
same,%Inh,CAMK2B,0%
same,%Inh,CAMK2D,5%
same,%Inh,CAMK2G,17%
same,%Inh,CAMK4,71%
same,%Inh,CAMKK1,1%
same,%Inh,CAMKK2,16%
same,%Inh,CASK,16%
same,%Inh,CDC2L1,0%
same,%Inh,CDC2L2,0%
same,%Inh,CDC2L5; [1],0%
same,%Inh,CDK11,5%
same,%Inh,CDK2,0%
same,%Inh,CDK3,11%
same,%Inh,CDK4-cyclinD1; [1],0%
same,%Inh,CDK4-cyclinD3; [1],14%
same,%Inh,CDK4; [1],33%
same,%Inh,CDK5,0%
same,%Inh,CDK7,0%
